The source of these data is PubChem BioAssay AID1488 (Vanderbilt High Throughput Screening Facility, 2009).

About 310 (18%) of roughly 1,700 compounds were called active. Another 25% or so got no clear call; they are omitted. This excerpt belongs to a sample that is enriched for actives. A number with no mark means an inactive call.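 How the source made its calls: active means fluorescence change differs from the solvent-only DMSO control mean at a set confidence level in both duplicate runs; inconclusive means differs from solvent-only control mean in just one of two runs; inactive means the rest.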

The target of the assay is Muscarinic acetylcholine receptor M1 (Rattus norvegicus) (UniProt P08482). Kind of assay: direct agonism at rat M1 receptor – CHO-M1 cells, Fluo-4 calcium, duplicate retest, confirmation (AID 1488).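 Further: an EC20 dose of acetylcholine follows compound addition during the same imaging run; raw fluorescence intensity difference in instrument units with no normalization to controls.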 The conditions noted are these: Fluo-4 calcium fluorescence, agonist mode, at 10 µM, actives lie on both sides.
Sequence of Muscarinic acetylcholine receptor M1 (Rattus norvegicus) (P08482 whole entry, looked up): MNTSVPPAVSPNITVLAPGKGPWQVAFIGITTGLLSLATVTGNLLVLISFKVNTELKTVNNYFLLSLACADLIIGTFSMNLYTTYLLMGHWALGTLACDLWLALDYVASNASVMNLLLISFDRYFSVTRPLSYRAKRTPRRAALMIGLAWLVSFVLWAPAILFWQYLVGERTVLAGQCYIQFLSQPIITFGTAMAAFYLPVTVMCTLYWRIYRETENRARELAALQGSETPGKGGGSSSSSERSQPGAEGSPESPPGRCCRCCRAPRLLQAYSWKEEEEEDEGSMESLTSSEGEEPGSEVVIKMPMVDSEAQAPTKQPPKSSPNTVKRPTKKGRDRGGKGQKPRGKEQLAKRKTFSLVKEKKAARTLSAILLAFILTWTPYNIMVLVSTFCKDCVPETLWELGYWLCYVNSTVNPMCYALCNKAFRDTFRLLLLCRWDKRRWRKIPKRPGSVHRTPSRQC
Regarding `c1cnn(-c2cc(N3CCOCC3)ncn2)c1`, the fluorescence change (max-min) is -19.

As to `C(=N\n1cnnc1)/c1cccnc1`, the fluorescence change (max-min) is -17.4.

Consider `O=C(Nc1cccc(NC(=O)N2CCN(c3ccccc3)CC2)c1)N1CCN(c2ccccc2)CC1`, for which the fluorescence change (max-min) was 1.01.

Regarding `O=C(CSc1nc2ccccc2o1)N1CCN(c2ccc(Cl)cc2)CC1`, the fluorescence change (max-min) is -34.5 (active).

For `CCOC(=O)C1CCCN(Cc2nc(N)nc(Nc3ccc(C)cc3)n2)C1` (configuration not stated), the fluorescence change (max-min) was 127 (active).

For the compound `O=C(COC(=O)CCc1c[nH]c(=O)[nH]1)Nc1ccccc1Cl`, the fluorescence change (max-min) was 13.2.

In the case of `Cc1ccc(S(=O)(=O)Nc2ccc3ncccc3c2)cc1`, the fluorescence change (max-min) was 17.4.

With `c1n[nH]c(NCc2ccc3c(c2)OCO3)n1`, the fluorescence change (max-min) is -9.45.

For `CCN=C1SC(CC(=O)Nc2ccc(C)cc2)C(=O)N1CC` (configuration not stated), the fluorescence change (max-min) is -26.1 (active).

As to `c1ccc2c(c1)OCC(CNc1ncnc3nc[nH]c13)O2` (configuration not stated), the fluorescence change (max-min) is 512 (active).

As to `COc1ccc(CCNC(=O)c2ccco2)cc1`, the fluorescence change (max-min) was -16.3.

For `COCCNC(=O)C(c1ccc(C)o1)N(Cc1cccs1)C(=O)c1snc(C(N)=O)c1N` (configuration not stated), the fluorescence change (max-min) was -1.36.

In the case of `Cn1c(C(=O)NCCc2ccsc2)cc2c(=O)n(C)c3ccccc3c21`, the fluorescence change (max-min) was -12.8.

For `CCCN1CC=C2C(C#N)=C(N)C(C#N)(C#N)C(c3cc(OC)ccc3OC)C2C1` (configuration not stated), the fluorescence change (max-min) is 85.5 (active).

Turning to `CCN(CC)c1ccc2oc(=O)c(C)nc2c1`, the fluorescence change (max-min) was 165 (active).

`O=C(Cn1cc(C(=O)c2cccs2)c2ccccc21)NCc1cccs1`: the fluorescence change (max-min) was -4.9.

On to `CCc1nc(Nc2ccc3nccnc3c2)c2oc3ccccc3c2n1`, for which the fluorescence change (max-min) is -1.32.

Turning to `CC(=O)OC(C)C[N+](C)(C)C` (configuration not stated), the fluorescence change (max-min) was 529 (active).

As for `COc1ncnc2c1N=C1CC(C)(C)CC(N)=C1S2`, the fluorescence change (max-min) is 175 (active).

Take `O=C(NCc1ccccn1)c1ccc2nc(-c3ccco3)c(-c3ccco3)nc2c1`: the fluorescence change (max-min) is 28.5.

Consider `Cc1cc2cc(CN(Cc3cccs3)Cc3nnnn3CC3CCCO3)c(=O)[nH]c2cc1C` (configuration not stated), for which the fluorescence change (max-min) is 7.46.

For `Cc1ccc2oc(=O)c3cnn(CC(=O)N4CCN(c5ccccn5)CC4)c3c2c1`, the fluorescence change (max-min) was -16.8.

Turning to `CC(C)(C)c1cc(CN2CCN(CCC#N)CC2)cc(C(C)(C)C)c1O`, the fluorescence change (max-min) is 23.3.

As for `CCOc1ccc(NC(=O)N2CC=C(n3c(=O)[nH]c4ccccc43)CC2)cc1`, the fluorescence change (max-min) was -24.

`CCOc1nc(-c2ccc(OC)cc2)ccc1-c1noc(-c2cc(OC)c(OC)c(OC)c2)n1`: the fluorescence change (max-min) was -5.3.

For `O=C(c1ccccc1)c1ccc(OC(=O)N2CCCC2)cc1`, the fluorescence change (max-min) was -8.75.

As to `COc1ccc(C(C(O)C(=O)c2c[nH]c3ccccc23)N2CCN(c3ccccc3)CC2)cc1` (configuration not stated), the fluorescence change (max-min) was -11.7.

As for `CC(NC(=O)CSc1nc2c(cc1C#N)CN(C)CC2)c1ccccc1` (configuration not stated), the fluorescence change (max-min) is 41.3.

Take `O=C(NCCc1ccc2c(c1)OCCO2)c1cc2ccccc2o1`: the fluorescence change (max-min) is 25.

For the compound `COc1cccc(-n2cc3c(c2-c2ccccc2)c(=O)n(C)c(=O)n3C)c1`, the fluorescence change (max-min) is -22.4.

Take `Cn1c(=O)c2c(nc(SCC(=O)Nc3ccccc3N3CCCCC3)n2C)n(C)c1=O`: the fluorescence change (max-min) is -20.5.

In the case of `Cc1cccn2c(=O)c3cc(C#N)c(=NC(=O)c4cccnc4)n(CC4CCCO4)c3nc12` (configuration not stated), the fluorescence change (max-min) is 310 (active).

`O=C(O)c1ccc(COCC(F)(F)F)cc1`: the fluorescence change (max-min) was -6.5.

With `N#CC1=C(N)Oc2c(sc3ccccc23)C1c1ccco1` (configuration not stated), the fluorescence change (max-min) is 140 (active).

Regarding `COc1ccc2nc(N3CCCC(O)C3)c(C#N)cc2c1` (configuration not stated), the fluorescence change (max-min) is 206 (active).

In the case of `O=C(NCCC1=CCCCC1)C1CCN(Cc2cnn(-c3ccccc3)c2-n2cccc2)CC1`, the fluorescence change (max-min) is -25.7 (active).

`O=C(CC1Nc2ccccc2NC1=O)Nc1ccccc1` (configuration not stated): the fluorescence change (max-min) was -7.08.
